Measured values reported in the antibiotic and cytotoxicity screens of Wong et al. (2023).
The whole screen tested about 39,000 compounds, of which about 1,500 (3.8%) were called active. Shown is part of a subset that was picked to be rich in actives.

Each compound was assayed on HSkMC (human skeletal muscle cells) (assay: cytotoxicity call (relative viability < 0.9)). Settings: 10 µM.

Q: With C[C@@H]1CCCCO[C@H](CN(C)Cc2ccc(C(F)(F)F)cc2)[C@H](C)CN([C@@H](C)CO)C(=O)c2cc(NC(=O)Nc3ccc4c(c3)OCO4)ccc2O1 as the compound, how does the cytotoxicity call read?
A: inactive

Q: Which cytotoxicity call does the source give for C[C@H](CO)N1C[C@H](C)[C@@H](CN(C)CC2CCCCC2)Oc2c(NC(=O)c3ccc(-c4nccs4)cc3)cccc2C1=O here?
A: inactive

Q: COc1ccc2c3c([nH]c2c1)[C@H](CO)N(Cc1ccc(cc1)Cl)C[C@]13CCN(CCc2ccccc2)CC1 was tested. Which cytotoxicity call did it give?
A: inactive

Q: Which cytotoxicity call does the source give for CCC[C@@H](O)C#Cc1cnc2c(c1)C(=O)N([C@H](C)CO)C[C@H](C)[C@H](CN(C)S(C)(=O)=O)O2 here?
A: inactive

Q: CNS(=O)(=O)c1ccc(C)cc1 was tested. Which cytotoxicity call did it give?
A: inactive

Q: How did the cytotoxicity call turn out when O=C(C[C@@H]1C[C@@H]2c3cc(NC(=O)Cc4ccncc4)ccc3O[C@@H]2[C@@H](CO)O1)NCc1cccc(F)c1 was run?
A: inactive

Q: Which cytotoxicity call does the source give for O=C(C[C@@H]1CC[C@@H]2[C@H](COC[C@@H](O)CN2S(=O)(=O)c2ccccc2)O1)N[C@@H]1CCN(Cc2ccccc2)C1 here?
A: inactive

Q: Which cytotoxicity call does the source give for C[C@@H]1CN([C@H](C)CO)C(=O)Cc2cc(NS(C)(=O)=O)ccc2O[C@H]1CN(C)Cc1ccc(C(F)(F)F)cc1 here?
A: inactive

Q: For C[C@H]1CCCCO[C@@H](CN(C)Cc2ccc(C(=O)O)cc2)[C@@H](C)CN([C@@H](C)CO)C(=O)c2cc(NC(=O)NC3CCCCC3)ccc2O1, which cytotoxicity call is on record?
A: inactive

Q: Which cytotoxicity call does the source give for C[C@H](CO)N1C[C@H](C)[C@H](CN(C)Cc2ccc(-c3ccccc3)cc2)Oc2ccc(NC(=O)C3CCCCC3)cc2CC1=O here?
A: inactive

Q: With C[C@H](CO)N1C[C@H](C)[C@H](CN(C)Cc2ccc(-c3ccccc3)cc2)Oc2ccc(NC(=O)Nc3ccc(C(F)(F)F)cc3)cc2C1=O as the compound, how does the cytotoxicity call read?
A: active

Q: Which cytotoxicity call does the source give for C[C@H]1CN([C@@H](C)CO)C(=O)c2cc(NC(=O)NC3CCCCC3)ccc2O[C@H]1CN(C)Cc1ccc(-c2ccccc2)cc1 here?
A: inactive

Q: Which cytotoxicity call does the source give for C[C@H]1CN([C@@H](C)CO)C(=O)c2cc(NC(=O)Nc3ccc(C(F)(F)F)cc3)ccc2O[C@H]1CN(C)C(=O)Nc1ccc(F)cc1 here?
A: inactive

Q: For C[C@H](CO)N1C[C@H](C)[C@H](CN(C)Cc2ccc(C(F)(F)F)cc2)Oc2c(NC(=O)c3ccc(-c4nccs4)cc3)cccc2C1=O, which cytotoxicity call is on record?
A: inactive

Q: Which cytotoxicity call does the source give for C[C@H](CO)N1C[C@H](C)[C@@H](CN(C)C(=O)Nc2ccc(C(F)(F)F)cc2)Oc2c(NC(=O)Nc3cccc4ccccc34)cccc2C1=O here?
A: active

Q: Which cytotoxicity call does the source give for C[C@@H]1CN([C@H](C)CO)C(=O)c2cc(NC(=O)Nc3ccc(C(F)(F)F)cc3)ccc2O[C@@H](C)CCCCO[C@H]1CN(C)C(=O)c1ccccc1 here?
A: active

Q: For C[C@@H]1CN([C@H](C)CO)C(=O)c2cccc(NS(=O)(=O)c3ccc(Cl)cc3)c2O[C@@H]1CN(C)C(=O)Nc1ccc(C(F)(F)F)cc1, which cytotoxicity call is on record?
A: active

Q: For COc1ccc([Si](C)(C)[C@@H]2[C@@H](CC(=O)N(CCO)Cc3ccccc3)O[C@]3(C(=O)N(C)c4c(Br)cc(C)cc43)[C@H]2C)cc1, which cytotoxicity call is on record?
A: inactive

Q: With Cc1ccc(S(=O)(=O)N(C)C[C@@H]2Oc3ccc(NS(=O)(=O)c4cccs4)cc3C(=O)N([C@@H](C)CO)C[C@@H]2C)cc1 as the compound, how does the cytotoxicity call read?
A: inactive

Q: Which cytotoxicity call does the source give for COc1ccc([Si](C)(C)[C@H]2[C@H](CCO)O[C@@]3(C(=O)N(Cc4ccc(N5C(=O)c6cccc7cccc5c67)cc4)c4ccccc43)[C@@H]2C)cc1 here?
A: inactive

Q: With C[C@@H]1CN([C@@H](C)CO)C(=O)c2cc(NC(=O)Nc3ccc(C(F)(F)F)cc3)ccc2O[C@@H](C)CCCCO[C@@H]1CN(C)CC1CCCCC1 as the compound, how does the cytotoxicity call read?
A: inactive

Q: For C[C@@H]1CN([C@H](C)CO)C(=O)c2cccc(NC(=O)NC3CCCCC3)c2O[C@H]1CN(C)C(=O)Nc1ccc(C(F)(F)F)cc1, which cytotoxicity call is on record?
A: inactive

Q: For O=C(C[C@@H]1CC[C@@H]2[C@H](COC[C@H](O)CN2S(=O)(=O)c2ccccc2F)O1)N1CCC(Cc2ccccc2)CC1, which cytotoxicity call is on record?
A: inactive

Q: Cl.Nc1c2c(nc3ccccc13)CCCC2 was tested. Which cytotoxicity call did it give?
A: inactive

Q: Which cytotoxicity call does the source give for COc1ccc(NC(=O)N(C)C[C@H]2Oc3c(NC(=O)Nc4ccc(C(F)(F)F)cc4)cccc3C(=O)N([C@H](C)CO)C[C@@H]2C)cc1 here?
A: inactive

Q: C[C@H]1CCCCO[C@@H](CN(C)CC2CCCCC2)[C@@H](C)CN([C@@H](C)CO)C(=O)c2cc(NC(=O)Nc3ccc(C(F)(F)F)cc3)ccc2O1 was tested. Which cytotoxicity call did it give?
A: active

Q: Which cytotoxicity call does the source give for Cc1noc(C)c1S(=O)(=O)N(C)C[C@H]1Oc2ccc(NC(=O)Cn3cnnn3)cc2C(=O)N([C@@H](C)CO)C[C@H]1C here?
A: inactive

Q: C#CC1(O)CCC2C3CCC4=CCCCC4C3CCC21C (stereo not drawn) was tested. Which cytotoxicity call did it give?
A: active

Q: For COCC#Cc1ccc2c(c1)O[C@H](CN(C)S(=O)(=O)c1cccc(F)c1)[C@@H](C)CN([C@@H](C)CO)S2(=O)=O, which cytotoxicity call is on record?
A: inactive

Q: With C[C@@H]1CN([C@H](C)CO)S(=O)(=O)c2ccc(C#Cc3ccncc3)cc2O[C@@H]1CN(C)C(=O)C1CCOCC1 as the compound, how does the cytotoxicity call read?
A: inactive

Q: Cc1ccc(S(=O)(=O)Nc2ccc3c(c2)C(=O)N([C@@H](C)CO)C[C@H](C)[C@H](CN(C)Cc2ccc(Cl)c(Cl)c2)O3)cc1 was tested. Which cytotoxicity call did it give?
A: inactive

Q: Cc1ccc(S(=O)(=O)Nc2ccc3c(c2)C(=O)N([C@@H](C)CO)C[C@@H](C)[C@H](CN(C)Cc2ccccc2)OCCCC[C@@H](C)O3)cc1 was tested. Which cytotoxicity call did it give?
A: inactive

Q: How did the cytotoxicity call turn out when C[C@@H]1CN([C@H](C)CO)C(=O)c2cc(NC(=O)Nc3cccc4ccccc34)ccc2O[C@@H]1CN(C)C(=O)NC1CCCCC1 was run?
A: inactive

Q: With C[C@H](CO)N1C[C@H](C)[C@@H](CN(C)C(=O)Nc2cccc3ccccc23)Oc2ccc(NC(=O)Nc3cccc4ccccc34)cc2CC1=O as the compound, how does the cytotoxicity call read?
A: active

Q: Which cytotoxicity call does the source give for CCCCc1nc(-c2ccc(OCCCN(CC)CC)cc2)cn1-c1ccc(Oc2ccc(Cl)cc2)cc1 here?
A: active

Q: Which cytotoxicity call does the source give for COc1ccc(S(=O)(=O)N(C)C[C@@H]2Oc3cc(C4=CCCC4)ccc3S(=O)(=O)N([C@H](C)CO)C[C@@H]2C)cc1 here?
A: inactive

Q: For C[C@@H]1CN([C@H](C)CO)C(=O)CCCn2cc(nn2)CO[C@H]1CN(C)C(=O)Nc1ccccc1C(F)(F)F, which cytotoxicity call is on record?
A: inactive

Q: With C[C@@H]1CCCCO[C@H](CN(C)C(=O)C2CCCCC2)[C@@H](C)CN([C@H](C)CO)C(=O)c2cc(NS(=O)(=O)c3ccc(Cl)cc3)ccc2O1 as the compound, how does the cytotoxicity call read?
A: inactive

Q: C[C@H](CO)N1C[C@H](C)[C@H](CN(C)Cc2ccccc2)OCCCC[C@H](C)Oc2ccc(NC(=O)CCC(F)(F)F)cc2C1=O was tested. Which cytotoxicity call did it give?
A: inactive

Q: Which cytotoxicity call does the source give for CNC(=O)CN1C(=O)[C@@H]2[C@@H](C1=O)[C@@H]1C=C[C@@H]2C1 here?
A: inactive

Q: With CC(C)CCCC(C)C1CCC2C3CC(=O)C4CC(O)CCC4(C)C3CCC12C (stereo not drawn) [5alpha-CHOLESTAN-3beta-OL-6-ONE ] as the compound, how does the cytotoxicity call read?
A: inactive

Q: COc1cccc(CN2C[C@@H](C)[C@H](OC)CN(C)C(=O)c3cc(NS(=O)(=O)c4cn(C)cn4)ccc3OC[C@H]2C)c1 was tested. Which cytotoxicity call did it give?
A: inactive

Q: How did the cytotoxicity call turn out when C[C@H]1CCCCO[C@@H](CN(C)C(=O)Nc2ccccc2)[C@@H](C)CN([C@@H](C)CO)C(=O)c2cc(NC(=O)NC3CCCCC3)ccc2O1 was run?
A: inactive

Q: With C[C@@H]1CN([C@@H](C)CO)C(=O)Cc2cc(NS(=O)(=O)c3ccc(F)cc3)ccc2O[C@H]1CN(C)Cc1ccc(Cl)c(Cl)c1 as the compound, how does the cytotoxicity call read?
A: inactive

Q: C[C@H]1CN([C@@H](C)CO)C(=O)Cc2cc(NC(=O)Nc3ccccc3)ccc2O[C@H]1CN(C)S(C)(=O)=O was tested. Which cytotoxicity call did it give?
A: inactive

Q: Cc1ccc(S(=O)(=O)Nc2cccc3c2O[C@@H](CN(C)Cc2ccc(Oc4ccccc4)cc2)[C@@H](C)CN([C@@H](C)CO)C3=O)cc1 was tested. Which cytotoxicity call did it give?
A: inactive

Q: CCOC(=O)N1CCN(C(=O)C2CCN(S(=O)(=O)N(CC)CC)CC2)CC1 was tested. Which cytotoxicity call did it give?
A: inactive

Q: How did the cytotoxicity call turn out when NC1CCN(c2cccc(Cl)n2)CC1 was run?
A: inactive

Q: Which cytotoxicity call does the source give for O=C(O)c1ccc(CCO)s1 here?
A: inactive

Q: CC(=CCO)CCC(C)CCCC(C)CCCC(C)C (stereo not drawn) was tested. Which cytotoxicity call did it give?
A: active

Q: Which cytotoxicity call does the source give for Cc1ccc(S(=O)(=O)N(c2cccc(-n3cc(CCC(=O)NO)nn3)c2)S(=O)(=O)c2ccc(C)cc2)cc1 here?
A: active

Q: How did the cytotoxicity call turn out when C[C@@H]1CN([C@@H](C)CO)C(=O)Cc2cc(NC(=O)Nc3ccc(C(F)(F)F)cc3)ccc2O[C@H]1CN(C)Cc1ccc(Cl)c(Cl)c1 was run?
A: active

Q: How did the cytotoxicity call turn out when C[C@H](O)C#Cc1ccc2c(c1)O[C@@H](CN(C)C(=O)Cc1ccccn1)[C@H](C)CN([C@H](C)CO)S2(=O)=O was run?
A: inactive

Q: Cc1noc(C)c1NC(=O)N(C)C[C@@H]1Oc2ccc(NC(=O)Cn3cnnn3)cc2C(=O)N([C@@H](C)CO)C[C@@H]1C was tested. Which cytotoxicity call did it give?
A: inactive

Q: Which cytotoxicity call does the source give for Cc1ccccc1S(=O)(=O)N1C[C@H](O)COC[C@@H]2O[C@@H](CC(=O)N3CCN(C)CC3)CC[C@H]21 here?
A: inactive

Q: C[C@@H]1CN([C@@H](C)CO)C(=O)Cc2cc(NS(=O)(=O)c3cccs3)ccc2O[C@@H]1CN(C)S(=O)(=O)c1cccs1 was tested. Which cytotoxicity call did it give?
A: inactive

Q: With COc1ccc(CN(C)C[C@@H]2Oc3ccc(NS(=O)(=O)c4c(C)noc4C)cc3CC(=O)N([C@H](C)CO)C[C@H]2C)cc1 as the compound, how does the cytotoxicity call read?
A: inactive

Q: Which cytotoxicity call does the source give for C[C@@H]1CN([C@@H](C)CO)C(=O)c2cc(NC(=O)Cc3cn(C)c4ccccc34)ccc2O[C@H]1CN(C)C(=O)Nc1cccc2ccccc12 here?
A: inactive

Q: How did the cytotoxicity call turn out when C[C@H](CO)N1C[C@H](C)[C@@H](CN(C)C(=O)Nc2ccc(C(C)(C)C)cc2)OCc2cn(nn2)CCCC1=O was run?
A: inactive

Q: Which cytotoxicity call does the source give for C[C@H](CO)N1C[C@H](C)[C@@H](CN(C)C(=O)Cc2ccncc2)Oc2cc(C#CC3CCCCC3)ccc2S1(=O)=O here?
A: inactive

Q: For C[C@H]1CN([C@@H](C)CO)C(=O)CCCn2cc(nn2)CO[C@@H]1CN(C)C(=O)c1ccc(N2CCN(C)CC2)cc1, which cytotoxicity call is on record?
A: inactive

Q: How did the cytotoxicity call turn out when C=CCNC(=O)[C@@H]1[C@H]2C(=O)O[C@H](c3ccccc3)[C@H](c3ccccc3)N2[C@H](c2ccc(O)cc2)[C@@]12C(=O)N(C(=O)OCCOC)c1ccc(C#Cc3ccc(OC)cc3)cc12 was run?
A: inactive

Q: Which cytotoxicity call does the source give for C[C@@H]1CCCCO[C@@H](CN(C)C(=O)Nc2ccc(C(F)(F)F)cc2)[C@@H](C)CN([C@H](C)CO)C(=O)c2cc(NC(=O)CCCCCC(=O)Nc3ccccc3N)ccc2O1 here?
A: inactive

Q: Which cytotoxicity call does the source give for C[C@H](CO)N1C[C@H](C)[C@H](CN(C)C(=O)Nc2ccccc2)OCCCC[C@H](C)Oc2ccc(NS(=O)(=O)c3ccc(Cl)cc3)cc2C1=O here?
A: inactive

Q: Cc1ccc(S(=O)(=O)Nc2ccc3c(c2)C(=O)N([C@H](C)CO)C[C@@H](C)[C@@H](CN(C)Cc2ccc(Cl)c(Cl)c2)O3)cc1 was tested. Which cytotoxicity call did it give?
A: active

Q: For O=C1OC(c2cc(I)c(O)c(I)c2)(c2cc(I)c(O)c(I)c2)c2ccccc21, which cytotoxicity call is on record?
A: inactive

Q: For C[C@@H]1CN([C@H](C)CO)C(=O)c2cc(NS(=O)(=O)c3ccc(Cl)cc3)ccc2O[C@@H](C)CCCCO[C@@H]1CN(C)C(=O)Cc1ccccc1, which cytotoxicity call is on record?
A: inactive

Q: For C[C@@H]1CN([C@@H](C)CO)C(=O)c2c(c3ccccc3n2C)-c2ccccc2CO[C@H]1CN(C)Cc1ccccc1C(F)(F)F, which cytotoxicity call is on record?
A: active
